From PubChem BioAssay
Compounds with a hit are over-represented: about 3% of the library has one in this group of screens.
LmPK inhibitor: inhibitors of Leishmania mexicana pyruvate kinase; Q27686; purified LmPK, Kinase-Glo ATP luminescence, 1 h; Potency, µM (titrated, usually from 57.5 µM), inactives show at the top dose activity change, negative = inhibition, actives largely listed as inhibitors; 0.37% of 290,000 active
Target sequence (Q27686 whole entry, looked up): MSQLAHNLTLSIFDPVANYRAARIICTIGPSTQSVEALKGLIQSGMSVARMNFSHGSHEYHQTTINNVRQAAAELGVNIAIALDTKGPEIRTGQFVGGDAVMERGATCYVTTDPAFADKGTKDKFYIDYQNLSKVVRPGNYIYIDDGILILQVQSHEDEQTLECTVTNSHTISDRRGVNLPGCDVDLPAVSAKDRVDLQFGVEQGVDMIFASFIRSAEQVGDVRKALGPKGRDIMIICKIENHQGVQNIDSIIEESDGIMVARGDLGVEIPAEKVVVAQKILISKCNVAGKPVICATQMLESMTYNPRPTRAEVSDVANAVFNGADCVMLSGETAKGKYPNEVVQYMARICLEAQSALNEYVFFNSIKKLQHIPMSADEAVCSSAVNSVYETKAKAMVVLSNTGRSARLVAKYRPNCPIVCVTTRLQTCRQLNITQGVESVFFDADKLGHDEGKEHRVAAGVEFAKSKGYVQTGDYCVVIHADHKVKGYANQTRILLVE
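Pyruvate kinase activity monitored as ATP production (luciferase luminescence). Conditions: 0.1 nM enzyme, 0.5 mM PEP, 0.1 mM ADP, 1 h, RT; normalized against uninhibited and no-enzyme wells.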
RE007 growth inh: less growth of the S. pombe RE007 Vpr strain; AID 651644; Potency, µM (titrated, usually from 92.2 µM), for the others: top-dose activity change, negative = less growth, most hits filed as inhibitors; 0.21% of 360,000 active; S. pombe RE007 Vpr strain, BacTiter-Glo ATP luminescence, 24 h; active = well fitted falling curve with a large enough effect; inconclusive = small, poorly fitted or top-dose-only effect; inactive = no such curve, though single readings can be large or run the other way; also: nearly all actives have a fitted effect of over 50% in size
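Fission yeast RE007 carrying one integrated HIV-1 vpr copy, seeded at OD 0.01 in PMG+AL medium with 23 nL pinned compound. Grown 24 h at 30 degrees; viability read by BacTiter-Glo luminescence after 5 min.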
Tb PYK inh: inhibitors of Trypanosoma brucei pyruvate kinase. TbPYK enzyme, Kinase-Glo Plus ATP luminescence, 45 min. Potency, µM (titrated, usually from 76.8 µM), for inactives: top-dose activity, negative = inhibition, usual class: inhibitors. 0.12% of 410,000 active. AID 624173; also: nearly all actives have a fitted effect of over 50% in size
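T. brucei PYK with substrate was exposed to pin-transferred compounds across a concentration series, then started with 130 uM ADP (final). After 45 min at room temperature, Kinase-Glo Plus luminescence was read, normalized and curve-fitted.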
Sm TGR block: blocks Schistosoma mansoni thioredoxin glutathione reductase; 3% of 360,000 active; purified TGR, DTNB reduction, TNB absorbance 405 nm; AID 485364; Potency, µM (doses to about 114 µM), without a hit: at the top dose activity change, negative = inhibition, hits mostly inhibitors; Q962Y6; also: nearly all actives have a fitted effect of over 60% in size
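TGR 20 nM + NADPH 100 uM (dispensed conc.), cpd preinc 15 min RT; start with NADPH (500 uM addition) then DTNB (15 mM addition). Kinetic TNB absorbance, 405 nm filter. Four-parameter Hill fit across titration.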
Starred values were filed as active, the others as inactive; ? = inconclusive; nt = no result given; [ ] = remark or other dose. Unless noted, calls follow the shape of the dose curve; as a rule, active = well fitted curve in the direction sought with a large enough effect; inconclusive = small, poorly fitted or top-dose-only effect, or another doubt; inactive = no such curve, though single readings can be large; an effect the other way counts as inactive or inconclusive. % is scaled to controls: 0 for no effect and ±100 for the full control effect; potency is read from the fitted curve at half-maximal effect.

SMILES | LmPK inhibitor | RE007 growth inh | Tb PYK inh | Sm TGR block
Cc1ccc(CNC(=O)[C@H]2C[C@@H]2[C@H](NP(=O)(c2ccccc2)c2ccccc2)c2ccccc2)o1 | 1.6% | -10.8% | -2.3% | 50.1µM*
O=[N+]([O-])c1cc(S(=O)(=O)N2CCCCCC2)ccc1F | -0.7% | -0.4% | -15.6% | 22.4µM*
CCCCC(=O)O[C@]1(C(=O)CO)CCC2C3CCC4=CC(=O)CCC4(C)C3C(O)CC21C (stereo not given in full) | nt | nt | -3.0% | nt
N#Cc1c(SCC(=O)Nc2nncs2)sc2c(O)cc(=O)[nH]c12 | 4.1% | 2.5% | -16.5% | 35.5µM*
CC1CCCCN1CC(=O)c1ccc2cc[nH]c2c1 (stereo not given) | 0.7% | 0.8% | -8.6% | 8.91µM*
Cc1cnc(C)c(N2CCN(Cc3nc(-c4cccc(F)c4F)oc3C)CC2)n1 | 4.4% | 0.5% | -2.5% | 35.5µM*
Cc1oc2c(cc(NS(=O)(=O)c3ccc(C(C)C)cc3)c3ccccc32)c1C(=O)O | 4.3% | 5.3% | 2.6% | ?
O=[N+]([O-])c1ccc(S(=O)(=O)N2CCn3cccc3C2c2ccccc2F)cc1 (stereo not given) | nt | nt | 4.2% | 35.5µM*
CCCCNS(=O)(=O)c1ccc(C)c(-c2nnc3c4ccccc4c(C)nn23)c1 | nt | nt | -2.7% | -3.6%
CSc1sc(-c2n[nH]c(=S)n2C)c2c1C=CCC2 | -6.7% | -2.8% | ? | 25.1µM*
Cc1ccc(NC(=O)CSc2nc3nccnc3c(=O)n2CCc2c[nH]c3ccccc23)cc1C | nt | nt | -6.5% | -1.8%
CC(C)(C)c1ccc2c(S(=O)(=O)O)c(C(C)(C)C)ccc2c1 | nt | nt | -5.4% | nt
CC1CCN(CC(=O)NNC(=O)c2cccc(Br)c2)CC1 | -6.2% | -3.0% | 0.0% | 3.8%
CCOc1ccc(C(=O)CN2CCN(S(=O)(=O)c3ccc(F)cc3)CC2)cc1 | 3.3% | -21.2% | 3.1% | 25.1µM*
COc1ccc(OC)c(NC(=O)c2ccc(-c3nc(CSc4ccccc4)c(C)o3)cc2)c1 | nt | nt | -0.2% | -22.9%
CS(=O)(=O)c1ccc(C(=O)OCC(=O)Nc2cccnc2Cl)cc1[N+](=O)[O-] | nt | -3.4% | 3.7% | nt
COc1ccc([N+](=O)[O-])c(S(=O)(=O)c2ccc(Cl)cc2)n1 | -0.1% | 12.6µM* | 6.5% | ?
O=C(C(=O)c1cc(Br)ccc1O)c1cc(Br)ccc1O | nt | -2.6% | 2.5% | nt
CC(=O)N(/N=C/c1ccc([N+](=O)[O-])o1)c1nc2ccccc2c(=O)n1-c1ccccc1 | -1.0% | -3.1% | -0.3% | 39.8µM*
COc1ccccc1-c1nn2c(-c3ccco3)nnc2s1 | 2.7% | 2.6% | -9.9% | ?
COc1cccc(C(=O)CN2CCN(S(=O)(=O)c3ccc(Cl)cc3)CC2)c1 | nt | nt | -4.9% | 22.4µM*
C[C@]12CC[C@@H]3c4ccc(O)cc4CC[C@H]3[C@@H]1CC[C@@H]2OC(=O)CCC(=O)O | 8.4% | 1.1%[18.4 µM] | 0.7% | 44.7µM*
COc1ccc(S(=O)(=O)N2CCN(CC(=O)c3ccc(O)c(O)c3)CC2)cc1 | -5.4% | 2.4% | ? | 20µM*
CC1(C)O[C@@H]2C[C@H]3[C@H]4C[C@H](F)C5=CC(=O)C=C[C@@]5(C)[C@@H]4[C@H](O)C[C@]3(C)[C@]2(C(=O)CO)O1 | nt | nt | 1.9%[33.2 µM] | nt
CCOCCCN(Cc1ccco1)S(=O)(=O)c1cc2c(cc1Cl)NC(=O)CO2 | nt | nt | 1.4%[15.4 µM] | 17.8µM*
CCCC(=O)NCc1ccc2c(c1)cc(C)n2C | -4.5% | 0.9% | -2.6% | 1.4%
Cc1ccc(N2CCN(C(=O)c3cnn(-c4ccc(F)cc4F)c3C3CCN(C(=O)OC(C)(C)C)CC3)CC2)c(C)c1 | nt | nt | -1.5%[15.4 µM] | -10.0%
CC(C)(C)C1CCc2onc(C(=O)Nc3sc4c(c3C#N)CCCC4)c2C1 (stereo not given) | nt | nt | -2.4% | 4.8%
CC(=O)c1ccc(NC(=O)CSc2nnc(-c3ccco3)o2)cc1 | -1.1% | 36.4% | -1.0% | -9.7%
